# Assay results taken from PubChem BioAssay (Tox21).
# Results filed as inconclusive are left out. Unmarked numbers belong to inactive results. The source made the active and inactive calls. Calls follow the shape of the dose curve; as a rule, active = well fitted cell-killing curve with a large enough effect in the repeat runs; inconclusive = weak or mixed curves; inactive = no such curve, though single readings can be large or run the other way.
# Test: qHTS assay to identify small molecule antagonists of the androgen receptor (AR) signaling pathway - cell viability counter screen (AID 743033; also: nearly all actives have a fitted effect of over 45% in size)
# Settings: AR-bla HEK293 viability, CellTiter-Glo luminescence, 16 h; series mostly up to 58.5 µM; activity change, negative = cytotoxicity: at the top concentration
# Text: National Center for Advancing Translational Sciences [NCATS]
# NIH Chemical Genomics Center [NCGC]
# U.S. Environmental Protection Agency [EPA]
# National Institutes of Environmental Health Sciences [NIEHS]
# National Toxicology Program [NTP]
# U.S. Food and Drug Administration [FDA]
# Androgen receptor (AR), a nuclear hormone receptor, plays a critical role in AR-dependent prostate cancer and other androgen related diseases. Endocrine disrupting chemicals (EDCs) and their interactions with steroid hormone receptors like AR may cause disruption of normal endocrine function as well as interfere with metabolic homeostasis, reproduction, developmental and behavioral functions. To identify the compounds that inhibit AR signaling, GeneBLAzer AR-UAS-bla-GripTite cell line (Invitrogen, Carlsbad, CA, USA) containing a beta-lactamase reporter gene under control of an Upstream Activator Sequence (UAS) stably integrated into HEK293 cells was used to screen the Tox21 10K compound library. The cytotoxicity of the Tox21 compound library against the AR-bla cell line was tested in parallel by measuring the cell viability using CellTiter-Glo assay in the same wells.
# Tox21 Assay Protocol Summary:
# AR-bla cells were dispensed at 2,000 cells/5 uL of assay medium per well into black wall/clear-bottom 1536-well plates using a Multidrop Combi (ThermoFisher Scientific, Waltham, MA) dispenser. After the assay plates were incubated at a 37C and 5% CO2 for 4 hr, 23 nL of compounds dissolved in DMSO, positive controls or DMSO only was transferred to the assay plate by a Pintool station (Kalypsys, San Diego, CA), followed by addition of 1 uL of agonist (R1881) in culture medium using a Bioraptr Flying Reagent Dispenser (FRD) workstation (Beckman Coulter, Indianapolis, IN, USA). The plates were incubated at a 37C and 5% CO2 for 16 h. After 1 uL of LiveBLAzerTM B/G FRET substrate was added using a Bioraptr FRD, the plates were incubated at room temperature for 2 h and fluorescence intensity was measured by an Envision plate reader (PerkinElmer, Shelton, CT). For cell viability readout that measures cytotoxicity, 4 ul/well of CellTiter-Glo reagent was added into the assay plates using a Bioraptr FRD. After 30 min incubation at room temperature, the luminescence intensity in the plates was measured using a ViewLux (PerkinElmer) plate reader.
# % is scaled to controls: 0 for no effect and ±100 for the full control effect; potency is read from the fitted curve at half-maximal effect.
SMILES,"activity change, negative = cytotoxicity",Potency
O=C(O)[C@@H]1[C@H]2C[C@H]3c4[nH]c5ccccc5c4CCN3C[C@@H]2CC[C@@H]1O,10.7% [at 27 µM],
CCCCCCCCCCCCCCCBr,-0.613%,
O=C1[C@H](CC[C@H](O)c2ccc(F)cc2)[C@@H](c2ccc(O)cc2)N1c1ccc(F)cc1,14.5%,
C=CC[N+]1([C@H]2C[C@H]3[C@@H]4CC[C@H]5C[C@H](OC(C)=O)[C@@H](N6CCCCC6)C[C@]5(C)[C@H]4CC[C@]3(C)[C@H]2OC(=O)CC)CCCCC1,0.447%,
O=C(/C=C/c1ccc(O)c(O)c1)O[C@@H]1C[C@](O)(C(=O)O)C[C@@H](O)[C@H]1O,1.68% [at 78.9 µM],
CC(C)c1ccccc1C(C)C,-2.56%,
CC(=O)OCCc1ccccc1,2.1%,
CCCCCC(CO)CCC (stereo not given),-3.04%,
COCCCCCCCCOCCC[Si](C)(O[Si](C)(C)C)O[Si](C)(C)C,,6.92 µM (active)
O=C(NS(=O)(=O)/C=C/c1cccs1)c1ccc(F)cc1Br,-0.0569%,
COCCO,-0.41%,
CC1=CC(=O)/C(=C(/C)O)C(=O)O1,5.65%,
OC(CCN1CCCCC1)(c1ccccc1)C1CCCCC1 (stereo not given),0.655%,
Cc1ccc(O)c([C@H](CCN(C(C)C)C(C)C)c2ccccc2)c1,6.56%,
Cc1ccc(C)o1,-0.185% [at 78.9 µM],
CC1(C)[C@H]2CC[C@]1(C)[C@H](O)C2,,inactive
CC(C)(C)C(=O)OCOP(=O)(COCCn1cnc2c(N)ncnc21)OCOC(=O)C(C)(C)C,14.4%,
CCCCOC(=O)c1ccccc1C(=O)OCC(CC)CCCC (stereo not given),-1.17%,
CC1CCc2cc(F)cc3c(=O)c(C(=O)O)cn1c23 (stereo not given),4.59%,
CCCCOC(=O)/C=C\C(=O)OCCCC,-17.2% [at 78.9 µM],

SMILES,"activity change, negative = cytotoxicity",Potency
CCCCCCCCCC(=O)OCC,5.63%,
CC(C)NCC(O)COc1ccc(CC(N)=O)cc1 (stereo not given),4.57%,
O=C(O)Cc1cc(I)c(Oc2ccc(O)c(I)c2)c(I)c1,,inactive
c1ccc(CNCc2ccccc2)cc1,6.45%,
CC(C)CCCCCCOC(=O)c1ccc(C(=O)OCCCCCCC(C)C)c(C(=O)OCCCCCCC(C)C)c1,1.1%,
COC(=O)CSc1cc(N=c2sc(=O)n3n2CCCC3)c(F)cc1Cl,-7.85%,
CN(C)C/C=C(/c1ccc(Br)cc1)c1cccnc1,5.32%,
Cc1c(Cn2ccnc2)c2ccccc2n1CCC(=O)O,-2.62%,
C1CCC2OC2C1 (stereo not given),1.85% [at 78.9 µM],
CC[C@H](C)[C@H](N)C(=O)O,3.9%,
CC(C)=CCCC(C)CC=O (stereo not given),-2.74%,
O=C(c1ccc(O)cc1)c1ccc(O)cc1,1.77%,
CCCOc1ccc2nc(NC(=O)OC)[nH]c2c1,-19.2%,
CC/C(=C\C(=N/O)C(N)=O)C(C)[N+](=O)[O-] (stereo not given),-15%,
C=C(C)C(=O)OCCOc1ccccc1,-9.18%,
CCOc1nc2cccc(C(=O)O)c2n1Cc1ccc(-c2ccccc2-c2nn[nH]n2)cc1,20%,
O=C(O)Cc1sc(-c2ccccc2)nc1-c1ccc(Cl)cc1,3.77%,
CCCC(C)C,1.69% [at 78.9 µM],
O=C(O)c1cccc(N(Cc2cccnc2)c2ccc(OC(F)F)c(OC(F)F)c2)c1,-2.37%,
CCCc1ccccc1,2.65%,
